Source: the supplement of paper PMC7669877
± gives the uncertainty stated by the source.

system: Candidatus Liberibacter solanacearum in potato hairy roots; assay: relative CLso titer (% of untreated control); higher = less inhibition of bacterial titer; conditions: 10 µM; 72 h
Description: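 Primary screen of ~220 Spectrum collection (MicroSource) compounds at 10 µM (0.1% DMSO) on Candidatus Liberibacter solanacearum-infected potato hairy roots in multi-well plates (Gamborg B-5 medium, vacuum infiltrated, 21 °C, dark, 72 h). CLso titer was measured by qPCR of 16S rDNA normalised to potato RPL2 (2^-ddCq), pairwise-standardised against untreated controls, averaged over two biological replicates and expressed as % of untreated.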

First: CN(C)CCC=C1c2ccccc2COc2ccccc21
Second: CN(C)CCOC(C)(c1ccccc1)c1ccccn1 (centres undefined)
The “relative CLso titer” value of the first is lower: 88.8 ± 1.1% for the first, 109 ± 7.3% for the second.

`CC1=C(/C=C/C(C)=C/C=C/C(C)=C/C(=O)O)C(C)(C)CCC1` and `CCOC(=O)[C@H](CCc1ccccc1)N[C@@H](C)C(=O)N1CCC[C@H]1C(=O)O` are within error of each other in “relative CLso titer” value: 132 ± 9.7% for the first, 135 ± 34% for the second.

`COc1cc(NS(=O)(=O)c2ccc(N)cc2)nc(OC)n1` and `O=C(O)c1ccccc1C(=O)Nc1ccc(S(=O)(=O)Nc2nccs2)cc1` are within error of each other in “relative CLso titer” value: 96 ± 21% for the first, 102 ± 3.3% for the second.

Compared with `NCCCCCC(=O)O`, `CC(=O)N(O)CCCCCNC(=O)CCC(=O)N(O)CCCCCNC(=O)CCC(=O)N(O)CCCCCN` is higher in “relative CLso titer” value: 39.2 ± 4.1% for the first, 210 ± 59% for the second.

`COc1ccc2c3c1O[C@H]1C[C@@H](O)C=C[C@@]31CCN(C)C2` and `CCN1CCC[C@H]1CNC(=O)c1cc(S(N)(=O)=O)ccc1OC` are within error of each other in “relative CLso titer” value: 104 ± 28% for the first, 118 ± 86% for the second.

`CC1=C(C(=O)O)N2C(=O)[C@@H](NC(=O)[C@H](N)C3=CCC=CC3)[C@H]2SC1` and `Cn1nnnc1SCC1=C(C(=O)O)N2C(=O)[C@@H](NC(=O)[C@H](O)c3ccccc3)[C@H]2SC1` are within error of each other in “relative CLso titer” value: 114 ± 86% for the first, 133 ± 14% for the second.

Going from `CCCCCCCCNC(C)C(O)c1ccc(SC(C)C)cc1` (centres undefined) to `O=C(N[C@H](CO)[C@H](O)c1ccc([N+](=O)[O-])cc1)C(Cl)Cl`, the “relative CLso titer” value falls from 80.3 ± 5.9% to 57.2 ± 12%.

`CCN(CC)C(=O)[C@@]1(c2ccccc2)C[C@H]1CN` and `CCCN(CCC)C(=O)C(CCC(=O)O)NC(=O)c1ccccc1` (centres undefined) are within error of each other in “relative CLso titer” value: 48.9 ± 6% for the first, 52.8 ± 27% for the second.

`N=C(NCCCCCCNC(=N)NC(=N)Nc1ccc(Cl)cc1)NC(=N)Nc1ccc(Cl)cc1` and `O=C(O)Cc1ccccc1Nc1c(Cl)cccc1Cl` are within error of each other in “relative CLso titer” value: 89.5 ± 36% for the first, 151 ± 55% for the second.

`O=C1NS(=O)(=O)c2ccccc21` and `NS(=O)(=O)c1cc(C2(O)NC(=O)c3ccccc32)ccc1Cl` (centres undefined) are within error of each other in “relative CLso titer” value: 73.2 ± 19% for the first, 58.5 ± 3.2% for the second.

`COc1ccc(C[C@H](N)C(=O)N[C@H]2[C@@H](O)[C@H](n3cnc4c(N(C)C)ncnc43)O[C@@H]2CO)cc1` and `CCN(CC)CCNC(=O)COc1ccc(OC)cc1` are within error of each other in “relative CLso titer” value: 91.8 ± 5.9% for the first, 93.2 ± 2.3% for the second.

Going from `CN(C)CCCN1c2ccccc2Sc2ccc(Cl)cc21` to `CN(CCOc1ccc(CC2SC(=O)NC2=O)cc1)c1ccccn1` (centres undefined), the “relative CLso titer” value rises from 46.9 ± 8.8% to 87.5 ± 30%.

First: Cn1c([N+](=O)[O-])cnc1COC(N)=O
Second: NC(=O)N1c2ccccc2C=Cc2ccccc21
The “relative CLso titer” value of the first is higher: 81.53 ± 0.13% for the first, 58.7 ± 10% for the second.

First: O=C(O)CN(CCN(CC(=O)O)CC(=O)O)CC(=O)O
Second: CC(=O)N[C@@H](CS)C(=O)O
The “relative CLso titer” value of the first is higher: 228 ± 120% for the first, 55.7 ± 25% for the second.

`CCN(CC)C(=S)SSC(=S)N(CC)CC` and `CCN(CC)CCOC(=O)C1(C2CCCCC2)CCCCC1` are within error of each other in “relative CLso titer” value: 82.7 ± 6% for the first, 90.3 ± 40% for the second.

`Cc1cc(O)cc(C)c1Cl` and `Cc1cc(-c2ccccc2)nnc1NCCN1CCOCC1` are within error of each other in “relative CLso titer” value: 30.8 ± 2.8% for the first, 86.8 ± 63% for the second.

`O=C1c2cccc(O)c2C(=O)c2c(O)cccc21` and `Clc1ccccc1C(c1ccccc1)(c1ccccc1)n1ccnc1` are within error of each other in “relative CLso titer” value: 82.5 ± 46% for the first, 65.3 ± 14% for the second.
